p53ts 39C kill: p53ts cell cytotoxicity, nonpermissive temperature. H1299-p53A138V viability at 39C, ATP luminescence, 24 h. Potency, µM (titrated, usually from 46.1 µM), usual class: cytotoxic. 1.5% of 130,000 active. AID 902; further: nearly all actives have a fitted effect of over 55% in size
ALOX12 inhib: blocks human 12-lipoxygenase activity. Potency, µM (top dose mostly 57.1 µM), actives largely listed as inhibitors. purified 12-hLO, xylenol orange hydroperoxide absorbance. 0.12% of 150,000 active. P18054; further: nearly all actives have a fitted effect of over 55% in size
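Lipoxygenase turnover measured by absorbance at 573 and 405 nm after Fe-XO development. Human 12hLO 150 nM, arachidonate 40 uM, pH 7.0 Hepes buffer with detergent; 15 min compound preincubation, 30 min reaction.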
p53ts 32C kill: p53ts cell cytotoxicity, permissive temperature; H1299-p53A138V at 32C, ATP luminescence viability, 24 h; 0.93% of 130,000 active; Potency, µM (doses to about 46.1 µM), usual class: cytotoxic; further: nearly all actives have a fitted effect of over 55% in size
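Viability by ATPlite luminescence after 24 h compound treatment (up to 46 uM) at the permissive 32C. Cells are H1299 carrying p53 A138V. Scale runs from DMSO basal to 100 uM tamoxifen as full kill; AC50 from Hill fits.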
HPGD block: inhibitors of human 15-hydroxyprostaglandin dehydrogenase (HPGD) | Potency, µM, hits mostly inhibitors | AID 894 | 4.3% of 150,000 active | P15428 | purified HPGD, NADH fluorescence kinetic, PGE2 substrate; active means well fitted inhibition curve with a large enough effect, not every such curve was filed as active; inconclusive means small, poorly fitted or top-dose-only effect, or another doubt; inactive means no such curve, though single readings can be large or run the other way
Target sequence (P15428 whole entry, looked up): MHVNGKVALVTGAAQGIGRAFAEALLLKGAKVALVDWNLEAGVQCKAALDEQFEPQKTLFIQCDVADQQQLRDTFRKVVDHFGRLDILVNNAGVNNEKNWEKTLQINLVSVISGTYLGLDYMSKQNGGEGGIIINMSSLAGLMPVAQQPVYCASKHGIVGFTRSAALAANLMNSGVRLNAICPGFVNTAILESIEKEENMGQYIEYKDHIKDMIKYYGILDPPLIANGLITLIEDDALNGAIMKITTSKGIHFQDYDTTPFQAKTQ
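20 nM HPGD preincubated 15 min at room temperature with compound in 50 mM Tris-HCl pH 8, 0.01% Tween 20. Started with 1 mM NAD+ and 30 uM prostaglandin E2; NADH fluorescence (360/450 nm) read 5 times over 30-s intervals, last minus first.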
Numbers stand for hits; 0 = inactive; ? = inconclusive; - = not tested or not shown; ! = not confirmed by another sample; [ ] = another dose, or the depositor's remark. A selection: hits, their analogues and other compounds. The true share with any hit is near 4.4%. Unless noted, the call rests on the fitted dose curve; in most records, active means well fitted curve in the direction sought with a large enough effect; inconclusive means small, poorly fitted or top-dose-only effect, or another doubt; inactive means no such curve, though single readings can be large; an effect the other way counts as inactive or inconclusive.

SMILES	p53ts 39C kill	ALOX12 inhib	p53ts 32C kill	HPGD block
CC1CCCC(C)N1c1nnc(N)s1 (stereo unspecified)	0	0	0	28.2µM
O=C(CCCOc1ccc(Cl)cc1Cl)N1CCc2ccccc2C1	0	0	0	2.51µM
COc1cc(NC(=O)CCc2c(C)nc3c(-c4ccc(F)cc4)c(C)nn3c2C)cc(OC)c1OC	0	-	0	-
Cc1cc(C)nc(NC(=O)CSc2ccccn2)n1	0	0	0	0
COc1ccc(-c2nnc3sc(C(C)N4C(=O)c5ccccc5C4=O)nn23)cc1 (stereo unspecified)	0	0	0	7.1µM
CCOc1ccc(N(C(=O)c2ccc(Cl)cc2)S(=O)(=O)c2ccc3c(c2)n(C)c(=O)n3C)cc1	0	-	0	-
O=[N+]([O-])/C(=C\Nc1ccccc1)S(=O)(=O)c1ccccc1	-	0	-	0
CCN(CC)c1ccc2cc(-c3nc4ccccc4n3C)c(=O)oc2c1	0	0	0	0
N#CC1=C(N2CCCCC2)c2cc3c(n2C1=O)CCCC3	-	0	-	25µM
CCn1cc(C(=O)N2CCN(c3ccccc3OC)CC2)c(=O)c2cc(S(=O)(=O)N3CCCCC3)ccc21	0	-	0	-
Cc1ccc2[nH]c(CSc3nnc(COc4ccccc4C)n3C)cc(=O)c2c1	0	-	0	-
COc1ccc(/C=C(/NC(=O)c2ccccc2)C(=O)N/N=C/c2ccc3c(c2)OCO3)cc1OC	-	0	-	32µM
O=C(NNc1ccc([N+](=O)[O-])cc1)C1CC2CCCC(C1)C2=O (stereo unspecified)	-	0	-	0
Cc1ccc(-c2nn3c(C)nnc3s2)cc1NC(=O)c1ccc(OC(C)C)cc1	0	0	0	1.1µM
Cc1ccc(-n2ncc3c(NCCCN(C)C)ncnc32)cc1Cl	16µM	-	0	-
O=C(NCC1CCCO1)C1CC(c2ccccc2Cl)=NO1 (stereo unspecified)	-	0	-	20µM
COc1ccc(-c2cn3nc(SCC(=O)Nc4cccc(C)c4C)ccc3n2)cc1	16µM	-	0	-
Cc1ccc(-n2c(SCc3ccccc3C)nc3[nH]ncc3c2=O)cc1C	25µM	-	0	-
Cc1ccc(C)c(CN2C(=O)c3ccccc3S(=O)(=O)c3ccc(C(=O)N4CCN(c5ccccc5)CC4)cc32)c1	0	-	0	-
CC1=NOC(=O)/C1=C\c1ccc(-c2cccc(Cl)c2)o1	-	0	-	3.2µM
O=C(CCc1ccccc1)n1nc(-c2ccco2)nc1SCc1ccccc1	-	0	-	8.9µM
Cc1ccc2oc3c(c(=O)c2c1)C(c1ccccc1F)N(CCCN1CCOCC1)C3=O (stereo unspecified)	0	-	0	-
CN(C)CCCN1c2ccccc2Sc2ccc(Cl)cc21	10µM!	0	?	0
Cc1nc2cc(C(=O)N3CCc4ccccc43)ccc2n1-c1ccc(F)c(F)c1	-	0	-	14µM
O=C(c1cc2cc(Br)cc(Br)c2oc1=O)N1CCCC1	0	0	0	28µM
SMILES	p53ts 39C kill	ALOX12 inhib	p53ts 32C kill	HPGD block
O=S(=O)(NCCc1nnc2ccc(SCc3cccc(Cl)c3)nn12)c1ccccc1	0	-	0	-
CCOCC(=O)Nc1ccc(F)c(F)c1	0	0	0	28µM
COc1cccc(Cn2nnc3c(=O)[nH]c(C4CCCN(C(=O)c5ccccc5Cl)C4)nc32)c1 (stereo unspecified)	0	0	0	14µM
O=C(Nc1ccccc1C(=O)N/N=C/c1ccc(F)cc1)c1ccccc1Br	-	0	-	0
Cc1cccc(NC(=O)c2ccc3oc(=O)c(S(=O)(=O)c4ccc(F)cc4)cc3c2)c1C	?	-	0	-
CCOc1ccc(-c2c(C)nn3c(C)c(C(=O)NC(C)c4ccccc4)cnc23)cc1OCC (stereo unspecified)	0	-	0	-
Cc1c(N=C2C(=O)Nc3ccccc32)c(=O)n(-c2ccccc2)n1C	-	0	-	0
O=C(CSCc1ccc(F)cc1)Nc1ccccc1	-	0	-	0
CC1=CC(=C2C(=O)c3ccccc3C2=O)C=C(C)N1Cc1ccco1	?	0	?	0
COc1cc(C)ccc1OCCSc1nc2ccc(NC(=O)c3ccco3)cc2s1	0	-	0	-
COc1ccc(-c2nc3cnc(Oc4cccc(Cl)c4)nc3n(C[C@H]3CCCO3)c2=O)cc1	0	-	0	-
COc1ccc(S(=O)(=O)N(CC(=O)Nc2cc(C)on2)Cc2ccccc2)cc1	0	0	0	0
Cc1nc2nc(SCC(=O)NCCc3ccccc3)nn2c(C)c1Cc1c(F)cccc1Cl	0	-	0	-
Nc1nc(Sc2ccc(C(F)(F)F)cc2[N+](=O)[O-])n[nH]1	-	0	-	0
O=C(O)c1ccc(NS(=O)(=O)Cc2ccccc2)cc1	0[9.22 µM]	0[11.4 µM]	0[9.22 µM]	0
O=C(NCCN1CCCC1)c1ccc(-n2c(=O)c(=O)[nH]c3ccccc32)cc1	0	0	0	0
O=C(c1ccccc1)N1CCN(C(=O)N2CCOCC2)CC1	0	0	0	0
N#C[C@H](Cc1ccc(O)cc1)c1ccc(O)cc1	0	0	0	0
Cc1ccc(C2=NN(Cc3nnc(-c4ccccc4)o3)C(=O)SC2)cc1	-	0	-	11µM
CCCOC(=S)Nc1ccccc1	-	0	-	22µM
COc1ccc(-c2noc(N3CCC(C(=O)N4CCN(c5cccc(OC)c5)CC4)CC3)n2)cc1	0	-	0	-
Oc1cccc(/C=N/Nc2ncnc3c2ncn3Cc2ccccc2)c1	-	0	-	22µM
Cc1cc(C)c2c(CC(=O)Nc3ccc(S(=O)(=O)N4CCCC(C)C4)cc3)coc2c1 (stereo unspecified)	0	-	0	-
COC(=O)c1sc(NC(=O)C(C)C)c(C(=O)OC)c1C	-	0	-	?
CC(=O)Nc1c(C(=O)N2CCCCCC2)cnn1-c1ccccc1Cl	0	0	0	14µM
c1cc(-c2nnc3n2CCCCC3)ccn1	0	0	0	0
CN(C)c1nc(N)nc(CSc2nnnn2-c2ccc(F)cc2)n1	-	0	-	0
COc1ccc(CNC(=O)CCSCc2cccc(Cl)c2)c(OC)c1	-	0	-	28µM
CO[C@H]1COC(=O)[C@H](C)COC(=O)[C@H](C)NC(=O)C/C=C\[C@H]1C	0[9.22 µM]	-	0[9.22 µM]	-
COc1cccc(NC(=O)CSc2ccccn2)c1	0	0	0	28µM

Bioassay records deposited in PubChem by National Center for Advancing Translational Sciences (NCATS).
